# CYP2C9 activ: activators of human CYP2C9; P11712; AID 1024; activation factor at 5 µM; 96,000 compounds, 1.4% hits; recombinant CYP2C9, luciferin-H conversion, luminescence; hits give high values; factor 1 = untreated enzyme, 0 = blocked;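 active means activation factor of 2 or more for CYP2C9 at a 5 µM dose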;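 further: 0 = sulfaphenazole-blocked wells and 1 = vehicle-only wells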
# Target sequence (P11712 whole entry, looked up): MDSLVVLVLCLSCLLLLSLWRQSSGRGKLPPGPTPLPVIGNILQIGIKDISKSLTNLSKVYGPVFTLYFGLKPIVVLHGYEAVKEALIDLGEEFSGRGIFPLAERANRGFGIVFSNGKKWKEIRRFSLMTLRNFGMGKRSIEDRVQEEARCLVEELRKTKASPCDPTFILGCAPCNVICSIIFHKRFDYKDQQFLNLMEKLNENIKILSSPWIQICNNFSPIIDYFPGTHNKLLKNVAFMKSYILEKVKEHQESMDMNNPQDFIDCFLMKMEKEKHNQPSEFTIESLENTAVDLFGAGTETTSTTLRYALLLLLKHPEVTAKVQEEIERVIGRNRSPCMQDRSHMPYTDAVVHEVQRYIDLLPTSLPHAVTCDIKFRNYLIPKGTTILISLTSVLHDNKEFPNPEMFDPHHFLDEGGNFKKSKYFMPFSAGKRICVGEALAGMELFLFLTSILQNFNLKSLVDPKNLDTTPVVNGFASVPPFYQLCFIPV
# PostGolgi yeast: growth inhibition of a yeast mutant, post-Golgi transport screen | post-Golgi transport phenotypic cell assay | inhibition, % at 10 µM | 98,000 compounds, 0.9% hits;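 further: yeast cells grown in 1536-well plates; yeast grown about 18 h at 30C before absorbance read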
# CYP2C19 inh: human CYP2C19 inhibition; P33261; CYP2C19 Supersomes, luciferin-H EGE luminescence, 30 min; inhibition, % at 5 µM; 96,000 compounds, 21% hits; AID 778;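 active means CYP2C19 inhibition above a set limit at 5 µM in the primary screen, cut at about 50% in these data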;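 further: plate controls were negative control wells for no effect and 2.5 mM tranylcypromine positive control for full effect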
# CYP2C19 activ: activators of human cytochrome P450 2C19; P33261; recombinant CYP2C19, luciferin-H EGE luminescence; hits give high values; 0 = fully inhibited enzyme, 1 = untreated enzyme; activation factor at 5 µM; 96,000 tested, under 10 active; AID 1025;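 active means activation factor of at least 2 at 5 µM in the primary screen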;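 further: 0 = wells with 2.5 mM tranylcypromine and 1 = vehicle-only wells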
# PostGolgi ctrl: yeast control strain growth, post-Golgi counter-screen. efflux-deficient yeast background strain, growth absorbance A615, 16 h. inhibition, % at 10 µM. 98,000 compounds, 5% hits
# CYP2C9 inh: inhibitors of human CYP2C9. P11712. CYP2C9 Supersomes, luciferin-H conversion, luminescence. inhibition, % at 5 µM. 96,000 compounds, 20% hits. AID 777;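 active means blocking of liver enzyme CYP2C9 beyond about 50% at 5 µM, limit read from the data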
# * hit, by the source's call. Most compounds without a hit are left out; they make up all but 32% or so of the library. Unless noted, no stated cut-off is given here; in the data, active means inhibition above about 30%; inactive means the rest.
SMILES,CYP2C9 activ,PostGolgi yeast,CYP2C19 inh,CYP2C19 activ,PostGolgi ctrl,CYP2C9 inh
CCOc1cc(CNc2ccc3c(c2)CCC3)ccc1O,0.2,7,91*,0.1,-1,77*
Cc1cccc(N2CCN(C(=O)c3ccc4nc(-c5ccco5)c(-c5ccco5)nc4c3)CC2C)c1 (stereo unspecified),0.5,2,49,0.5,6,52*
O=C(CSc1nc(-c2ccco2)cc(C(F)(F)F)n1)NCCc1ccccc1,0.7,-4,16,0.8,10,30
O=C(COc1ccc(CO)cc1)Nc1ccc(F)cc1,0.7,5,52*,0.5,22,30
COc1cccc(-c2nc(=S)c3c(n2CCCO)CCCC3)c1,1,-2,-3,1,4,-1
CN(C)c1ccc(N/C=C/C(=O)C(C)(C)C)cc1,0.7,5,4,1,7,32
CCOC(=O)c1cccc(NC(=O)Cn2c(CC(=O)N3CCCC3)nc3ccccc32)c1,0.1,0,17,0.8,9,88*
CC(NC(=O)C1CCCN(S(=O)(=O)c2cnc[nH]2)C1)c1ccccc1 (stereo unspecified),0.3,-5,70*,0.3,0,74*
CCOC(=O)C1=C(C)N(C)C(=O)NC1c1c(C)nn(-c2ccc(C)cc2)c1Cl (stereo unspecified),0.3,24,83*,0.2,2,74*
Cc1ccccc1-c1cc(-c2ccccc2O)on1,1.1,-3,-1,1,12,-13
CCOC(=O)c1cnc(SC)nc1Oc1cccc(NS(=O)(=O)c2ccccc2)c1,0.2,-11,18,0.8,-1,82*
COc1cc(S(=O)(=O)N2CCCCC2)ccc1NC(=O)c1ccc(F)cc1,1.1,2,9,0.9,3,-12
CC(C)CCNC(=O)CN(Cc1cccs1)C(=O)CCC(=O)Nc1nccs1,0.7,2,20,0.8,0,29
O=C(COC(=O)c1c2c(nc3ccccc13)CCCC2)c1cccs1,1,11,12,0.9,15,-3
Cc1cc2ncn(C(=O)N3CCOCC3)c2cc1C,1,27,-3,1,-12,-5
CCCC1(C(=O)OC)NC(c2ccco2)C2C(=O)N(c3ccc(C)cc3)C(=O)C21 (stereo unspecified),0.8,11,12,0.9,4,17
CCCCOC(=O)n1c(SCC(=O)N(C)C)nc2ccccc21,0.2,3,44,0.6,11,77*
O=C(CSc1nc(-c2ccco2)cc(C(F)(F)F)n1)NCC1CCCO1 (stereo unspecified),0.8,-3,71*,0.3,15,24
CCOc1nc(SCCOc2ccccc2)nc(N(C)C)n1,0.9,41*,43,0.6,5,10
CC(=O)Nc1cc2c(cc1C(=O)c1ccccc1)OCCO2,0.9,-7,30,0.7,-5,6
CCc1nc(SCC(=O)c2cc(C)ccc2C)n[nH]1,1.6,9,32,0.7,0,-60
COc1ccc(S(=O)(=O)n2nc(OC(=O)c3ccccc3)cc2N)cc1,1,-4,-13,1.1,15,-2
Cn1c(=O)oc2cc(S(=O)(=O)N3CCCC(C(=O)NC4CCCc5ccccc54)C3)ccc21 (stereo unspecified),0.4,1,7,0.9,1,60*
COC(=O)c1sccc1NC(=O)c1cccc(OC)c1,1,-2,20,0.8,9,-2
O=C(Nc1cccc(F)c1)N(Cc1ccc(Cl)cc1)CC(O)C(F)(F)F (stereo unspecified),0.5,13,47,0.5,58*,50
SMILES,CYP2C9 activ,PostGolgi yeast,CYP2C19 inh,CYP2C19 activ,PostGolgi ctrl,CYP2C9 inh
O=C(c1cccnc1Nc1ccc2c(c1)CCC2)N1CCOCC1,0.9,-3,70*,0.3,-7,5
COc1ccc(CNC(=O)C2CCCN(S(=O)(=O)c3cnc[nH]3)C2)cc1 (stereo unspecified),0.5,-6,78*,0.2,23,46
O=C(Nc1cccnc1)c1ccc(Oc2ccccc2)cc1,0.1,-4,36,0.6,10,89*
CC1CCCCN1C(=O)C1CC(c2ccc(F)cc2)=NO1 (stereo unspecified),0.9,9,9,0.9,22,7
Cc1noc(C)c1S(=O)(=O)N1CCN(C(c2ccccc2)c2ccc(Cl)cc2)CC1 (stereo unspecified),0.2,-4,75*,0.2,-3,77*
Cc1occc1C(=O)Nc1ccc(Br)cc1F,0.8,5,50*,0.5,7,24
Cc1nc(OCc2ccccc2)c2sc3nc4c(cc3c2n1)COC(C)(C)C4,0.8,-2,25,0.8,12,20
O=C(Nc1cccc(Cl)c1)N(CCN1CCOCC1)Cc1cccc(Cl)c1,0.1,3,85*,0.2,16,94*
O=C(CCSc1ccc(F)cc1)Nc1ccc(-n2cnnn2)cc1,0.8,-5,59*,0.4,-3,16
O=C(NC1CCCC1)c1cccc(NC(=O)c2ccco2)c1,0.5,-6,-1,1,14,45
CSc1ccc(Cl)c(C(=O)Nc2ccc(OCC(N)=O)cc2)c1,1.4,-6,3,1,-2,-44
Cc1cc(C)n(-c2ccc(C(=O)Nc3ccc(S(=O)(=O)NCc4ccco4)cc3)cc2)n1,0.3,7,24,0.8,12,66*
CN1c2ccccc2C(O)=C(C(=S)Nc2ccc(F)c(Cl)c2)S1(=O)=O,0,17,-6,1.1,20,96*
CC(=O)Cc1nsc(NC(=O)c2cn(-c3ccccc3)nc2-c2ccc(Br)cc2)n1,1,5,-31,1.3,7,0
COc1cc2nc(CN(CCC(C)C)Cc3nc4cc(OC)c(OC)cc4c(=O)[nH]3)[nH]c(=O)c2cc1OC,0.4,-2,34,0.7,-2,56*
CCCCNC(=O)CSc1nc2ccccc2c(=O)n1C1CCCC1,0.4,7,26,0.7,23,56*
Cc1ccc(N(CC(=O)Nc2ccc(C)cc2C)S(=O)(=O)N2CCCC2)cc1,0.2,-5,20,0.8,25,80*
CCC(C)N(CCNC(=O)CC1Oc2ccc(C)cc2NC1=O)C1CCCCC1 (stereo unspecified),1,0,8,0.9,0,3
COc1ccccc1NC(=O)CSc1ncn[nH]1,1.2,-11,17,0.8,3,-22
O=S(=O)(Cc1ccccc1)NCC1CCCO1 (stereo unspecified),1.1,5,8,0.9,-10,-8
CCOC(=O)CN1C(=O)C(CC)Oc2ccccc21 (stereo unspecified),1.1,10,9,0.9,0,-5
CCCCn1c(N)c(N(CC(C)C)C(=O)CN(C)Cc2cccc(OC)c2)c(=O)[nH]c1=O,0.9,16,56*,0.4,22,14
